High-throughput results from PubChem.
PTHR1 agonist: qHTS for PTHR1 Agonists: Primary Screen; hit rate 0.075% among 410,000; HEK293 GP2 PTHR1 cells, GloSensor cAMP luminescence, 1 h; Potency, µM (doses to about 115 µM), for inactives: at the highest dose activation, most hits filed as activators; AID 743266, 2014; note: nearly all actives have a fitted effect of over 55% in size
Target sequence (Q03431 whole entry, looked up): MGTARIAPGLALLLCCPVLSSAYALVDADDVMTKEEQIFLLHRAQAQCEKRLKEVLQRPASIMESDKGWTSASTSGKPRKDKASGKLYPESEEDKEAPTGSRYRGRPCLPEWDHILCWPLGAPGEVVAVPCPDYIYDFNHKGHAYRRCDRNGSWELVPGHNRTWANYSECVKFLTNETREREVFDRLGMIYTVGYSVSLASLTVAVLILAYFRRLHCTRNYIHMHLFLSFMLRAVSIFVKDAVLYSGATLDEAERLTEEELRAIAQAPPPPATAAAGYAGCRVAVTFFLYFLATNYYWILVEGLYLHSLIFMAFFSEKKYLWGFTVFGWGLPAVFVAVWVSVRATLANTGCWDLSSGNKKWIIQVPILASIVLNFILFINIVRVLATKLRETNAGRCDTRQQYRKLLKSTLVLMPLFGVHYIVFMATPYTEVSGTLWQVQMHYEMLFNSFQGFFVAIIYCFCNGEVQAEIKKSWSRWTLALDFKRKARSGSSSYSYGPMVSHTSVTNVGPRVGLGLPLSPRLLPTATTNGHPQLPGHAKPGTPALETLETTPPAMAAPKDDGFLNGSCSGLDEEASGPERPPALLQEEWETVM
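HEK-293-derived GP2 cells expressing PTHR1 and a GloSensor cAMP reporter, 3,000/well, plated overnight, given luciferin plus IBMX (each 0.5 mM as added) for 1 h at 37 °C, then compound for 1 h at 37 °C. Luminescence was read after 15 min at room temperature.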
GLP-1R agonist: qHTS of GLP-1 Receptor Agonists. hit rate 0.007% among 380,000. Potency, µM (doses to about 45.6 µM), for the others: top-dose activation, usual class: activators. AID 624172, 2012. HEK293 GLP-1R CRE-luciferase, luminescence, 4-6 h; cells express a hypersensitive GLP-1R form; note: % of control where 0% means no effect
HEK293 tox: qHTS of GLP-1 Receptor Inverse Agonists: Cytotox Screen; hit rate 0.13% among 410,000; Potency, µM (top dose mostly 38.3 µM), for inactives: top-dose activity change, negative = inhibition, usual class: inhibitors; AID 624418, 2012; HEK293 cAMP-luciferase reporter cells, luminescence, 24 h;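 note: loss of luciferase light is scored as toxicity; % is set by controls: 0 for no effect and ±100 for the full control effect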
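Compound-treated cells are incubated 24 hr at 37 deg C under 5% CO2 after a 12 hour attachment period, then luciferase detection reagent is added and luminescence is measured following 12 min at room temperature; lowered signal indicates toxicity.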
RGS4 inh: Inhibitors of Regulator of G Protein Signaling (RGS) 4: qHTS. Regulator of G-protein signaling 4 (Homo sapiens), P49798. Transcreener GDP fluorescence polarization, RGS4-accelerated GTP hydrolysis. Potency, µM (highest dose often 114 µM), without a hit: at the highest dose activity change, negative = inhibition, actives largely listed as inhibitors. hit rate 0.039% among 390,000. AID 504845, 2011; note: % is set by controls: 0 for no effect and ±100 for the full control effect; nearly all actives have a fitted effect of over 75% in size
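MLSMR compounds (23 nl, pin-transferred) preincubated 10 min at room temperature with a 500nM (2x) first reagent, then RGS4 at 900nM (2x) plus Transcreener GDP mix added; fluorescence polarization (620/688 nm) read before and after 90 min at 30 °C.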
GLP-1R inv ag: qHTS of GLP-1 Receptor Inverse Agonists (Inhibition Mode). hit rate 1.6% among 410,000. Potency, µM (titrated, usually from 38.3 µM), for inactives: at the highest dose activity change, negative = inhibition, actives largely listed as inhibitors. Glucagon-like peptide 1 receptor (Homo sapiens), P43220. HEK293 GLP-1R CRE-luciferase, luminescence, 24 h; GLP-1R form is constitutively active; note: % is set by controls: 0 for no effect and ±100 for the full control effect; nearly all actives have a fitted effect of over 55% in size
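Cells are plated, allowed 12 hours at 37 deg C, then treated with compounds for 24 hr before luciferase detection reagent is added and luminescence is read after 12 min at room temperature. The HEK293 line carries constitutively active GLP-1R with a cAMP-responsive reporter.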
KAT2A inh: qHTS Assay for Inhibitors of GCN5L2 | Potency, µM (top dose mostly 58.9 µM), for inactives: top-dose activity change, negative = inhibition, most hits filed as inhibitors | AID 504327, 2011 | hit rate 0.21% among 390,000 | Histone acetyltransferase KAT2A (Homo sapiens), Q92830 | GCN5L2 HAT assay, ThioGlo1 CoA-SH fluorescence; note: % is set by controls: 0 for no effect and ±100 for the full control effect
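Free CoA generated was detected with ThioGlo1 (50uM) fluorescence at Ex340nm/Em540nm, read immediately and after 20 min at room temperature. Enzyme, 20 nM in HEPES pH 7.5 buffer, saw compounds 15 min before adding 75uM H3(1-25) peptide and 70uM acetyl-CoA.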
Active calls of the source: *; i = inactive; u = inconclusive; x = no result shown; [ ] = dose if it differs, or a comment. Sampled rows, rich in hits. Any-hit rate of the full collection: about 1.8%. Calls come from the whole dose curve; as a rule, active = well fitted curve in the direction sought with a large enough effect; inconclusive = small, poorly fitted or top-dose-only effect, or another doubt; inactive = no such curve, though single readings can be large; an effect the other way counts as inactive or inconclusive. Potency is the fitted concentration of half-maximal effect.

SMILES | PTHR1 agonist | GLP-1R agonist | HEK293 tox | RGS4 inh | GLP-1R inv ag | KAT2A inh
CC1CCN(S(=O)(=O)c2ccc(C(=O)NCc3ccc4c(c3)OCO4)cc2)CC1 | i | 2% | 6% | 27% | 0% | -1%
CN1C[C@@H]2[C@@H]3C(=O)N(C)C(=O)[C@@H]3[C@](C)(C1=O)N2C(=O)c1ccc(C(F)(F)F)cc1 | i | 4% | -18% | 0% | 8% | x
Cc1onc(-c2c(Cl)cccc2Cl)c1C(=O)N1CCN(c2ccc(F)cc2)CC1 | -10% | 11% | -15% | -6% | 13µM* | -2%
CCCNC(=O)C1(C)CCCN(Cc2ccc(C(=O)OCC)o2)C1 (stereo not given) | i | -4% | -1% | x | -6% | x
Cc1ccc(-n2ncc3c(NCCCOC(C)C)ncnc32)c(C)c1 | -15%[57.5 µM] | 1% | 13% | -53% | 2.5µM* | -9%
Cc1ccc(NCc2cccn2-c2nnc(N3CCC(C(=O)NCCc4ccc(Cl)cc4)CC3)s2)cc1 | -5% | x | -13% | -6% | 10µM* | -12%
O=C(c1ccc(N2CCCC2)c([N+](=O)[O-])c1)N1CCN(S(=O)(=O)c2ccc(Cl)cc2)CC1 | i | -10% | -10% | 23% | 10µM* | -5%
Cc1nc(C(F)(F)F)ccc1C(=O)N1CCC1(C)C(=O)NCc1ccc(Cl)cc1 (stereo not given) | i | -3% | 1% | x | 14% | x
O=C1C(Cc2ccccc2)NC(=S)N1Cc1ccccc1 (stereo not given) | -6% | 3% | 4% | -10% | u | 4%
Cc1cc(Br)ccc1OCCNCc1ccccc1 | -16% | 40% | 3% | 16% | 8.9µM* | -9%
CCOc1ccc(-c2nc(CSCC(=O)N3CCN(c4cccc(C(F)(F)F)c4)CC3)c(C)o2)cc1 | -33% | x | -12% | -16% | u | -13%
COc1ccc(-c2cc(N)n(S(=O)(=O)c3ccc(C)cc3)n2)c(OC)c1 | -41% | 18% | -7% | 13% | 6% | -6%
Nc1nnnn1-c1ccccc1 | x | 2% | x | x | x | x
O=C1c2cccc3cc([N+](=O)[O-])cc(c23)C(=O)N1CCN1CCCC1 | 0% | -13% | 34% | -31% | 4.5µM* | 0%
OC[C@@H]1OC(O)[C@@H](O)[C@H](O)[C@@H]1O (stereo not given in full) | x | x | x | x | x | -18%
CCCc1oc(C(=O)O)cc1CN | 18µM* | -1% | 3% | -29% | 8% | -5%[0.501 µM]
Cc1ccc(Sc2ccc(NC(=O)CCN3C(=O)NC4(CCCC4)C3=O)cc2)c(C)c1 | -43% | 9% | -25% | -2% | 11µM* | -3%
CCCC(=O)O[C@]1(C(=O)CCl)[C@H](C)C[C@@H]2[C@H]3CCC4=CC(=O)C=C[C@]4(C)[C@@]3(F)C(=O)C[C@@]21C | x | -2% | x | x | x | -5%
O=C(/C=C/c1cnc2ccccc2n1)NC12CC3CC(CC(C3)C1)C2 | i | -1% | -20% | -53% | 2.5µM* | 5%
Cc1ccccc1C(=O)c1ccccc1C(=O)c1ccccc1 | -19% | -1% | 1% | 15% | u | x
Cc1ccc2nc(N3C(=O)CNC3=S)sc2c1 | -16% | 11% | u | -8% | u | -10%
Cc1ccc(NC(=O)COC(=O)c2csc3c2CCC(C)C3)cc1S(=O)(=O)N1CCCCC1 (stereo not given) | -14% | -7% | 3% | 6% | -5% | -12%
O=C(NCc1ccccc1)c1ccc(CN2CCC(Cc3ccccc3)CC2)cc1 | -12% | 7% | -13% | -2% | 10µM* | 37%
Cc1ccccc1S(=O)(=O)N1[C@@H](c2ccc(Cl)cc2)C(C(=O)O)=CC[C@H]1c1ccc(Cl)cc1 | -32% | 2% | -18% | 23% | 8.9µM* | u
O=C(Nc1cccnc1)c1ccc(COc2cc(Cl)ccc2Cl)o1 | -27%[57.5 µM] | 8% | 6% | 9% | -12% | -4%
SMILES | PTHR1 agonist | GLP-1R agonist | HEK293 tox | RGS4 inh | GLP-1R inv ag | KAT2A inh
OCCN1CCN(CC(O)COC(c2ccc(F)cc2)c2ccc(F)cc2)CC1 (stereo not given) | i | 5% | -16% | -20%[56.9 µM] | 3.5µM* | -6%
Cc1ccsc1/C=C(\C(=O)c1ccc(OC(C)C)cc1)c1nc2ccccc2o1 | i | 9% | 2% | 8% | 4µM* | 1%
CCCC(=O)NC(c1ccc2c(c1)OCO2)c1cc(Cl)c2cccnc2c1O (stereo not given) | -18% | -18% | -31% | -8% | 4µM* | 0%
Cc1ccc(SC[C@H](Cc2ccccc2)N2CC[C@@H](C)CCC2=O)cc1 | -50% | -1% | -6% | -29% | 10µM* | -11%
COC(=O)CSc1nc(N2CCCCC2)c2c(c1C#N)CCCC2 | i | -1% | 21% | -3%[11.4 µM] | 10µM* | -9%
CCNC(=S)N(CCc1c(C)[nH]c2ccc(Cl)cc12)Cc1ccco1 | -93% | 2% | u | 17% | u | -4%
NC(=O)[C@H]1CC2(CC(c3cccc(NC(=O)COc4ccc(Cl)cc4)c3)=NO2)CN1C(=O)CC(c1ccccc1)c1ccccc1 (stereo not given in full) | i | -4% | 2% | 5% | 10µM* | -12%
O=C(NC1CCCC1)c1cccc(Oc2ccccc2)c1 | -21% | 21% | -3% | 6% | 10µM* | -3%
COc1cc(SC)ccc1C(=O)Nc1ccc(Br)cn1 | -33% | -6% | 2% | 14% | u | -2%
COc1ccc(C2C=C3CNS(=O)(=O)C3CC2OC(=O)c2cccc(C)c2)cc1 (stereo not given) | x | x | x | 11% | x | x
CC(=O)Oc1ccc(C2(c3ccc(OC(C)=O)cc3)Oc3ccccc3NC2=O)cc1 | x | 5% | x | x | x | x
COc1ccc(-c2cc(-c3cc(C)ccc3O)[nH]n2)cc1 | -5% | 15% | u | 0% | 10µM* | -2%
